# Screening results as filed in PubChem BioAssay.
# IL-1B inflam inh – inhibitors of inflammasome signaling (IL-1 beta secretion). hit rate 4.7% among 360,000. activity change, % at 57.5 µM. AID 743279. THP-1 LPS/ATP IL-1B secretion, AlphaLISA, 16 h; stronger effect = lower value; in the data active = activity change below about -50%; inconclusive = mostly about -30% to -49%; note: % is set by controls: 0 for no effect and ±100 for the full control effect
#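 Secreted IL-1B measured by AlphaLISA bead assay after 16 h compound exposure of THP-1 cells; compounds (final up to 57.5 uM) added 1 h before LPS (250 ng/mL) and ATP (1.25 mM) stimulation; lower signal means less secretion.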
# MCF10A rereplic – DNA re-replication induction in MCF 10a cells; Potency, µM (highest dose often 46.1 µM), inactives show top-dose activity, positive = re-replication, hits mostly activators; MCF 10A DNA re-replication, Hoechst nuclear intensity, 48 h; hit rate 2.9% among 350,000; note: potency is the fitted concentration of half-maximal effect; % of control where 0% means no effect; nearly all actives have a fitted effect of over 50% in size
# Gal4-VP16 FLuc – inhibits Gal4-VP16 luciferase reporter, ROR gamma counter-screen. hit rate 3.5% among 310,000. Drosophila S2 Gal4-VP16 UAS-luciferase, luminescence, 20 h. AID 2546. Potency, µM (highest dose often 53.6 µM), without a hit: at the top dose activity, negative = inhibition, actives largely listed as inhibitors;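 note: Gal4-VP16 expression switched on by copper sulfate through the metallothionein promoter; potency is the fitted concentration of half-maximal effect; % is set by controls: 0 for no effect and ±100 for the full control effect; nearly all actives have a fitted effect of over 50% in size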
# SW480 rerep – inducers of DNA re-replication in SW480 colon cancer cells. SW480 DNA re-replication, Hoechst DNA content imaging, 48 h. Potency, µM (top dose mostly 46.1 µM), for the others: top-dose re-replication activation, hits mostly activators. hit rate 1.8% among 340,000; note: potency is the fitted concentration of half-maximal effect; % of control where 0% means no effect; nearly all actives have a fitted effect of over 55% in size
#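 Image-based DNA-content assay: after two days of treatment, nuclei were labelled with the DNA dye Hoechst and imaged, and hits were compounds raising the count of nuclei showing high fluorescence intensity.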
# RORgamma inh – ROR gamma (mouse) transcription inhibition; Drosophila S2 Gal4-RORgamma UAS-luciferase reporter, 20 h; hit rate 5.4% among 310,000; P51450; Potency, µM (series often up to 53.6 µM), for inactives: top-dose activity change, negative = inhibition, most hits filed as inhibitors; note: potency is the fitted concentration of half-maximal effect; % is set by controls: 0 for no effect and ±100 for the full control effect; nearly all actives have a fitted effect of over 60% in size
# Target sequence (P51450 whole entry, looked up, the tested form may be a part): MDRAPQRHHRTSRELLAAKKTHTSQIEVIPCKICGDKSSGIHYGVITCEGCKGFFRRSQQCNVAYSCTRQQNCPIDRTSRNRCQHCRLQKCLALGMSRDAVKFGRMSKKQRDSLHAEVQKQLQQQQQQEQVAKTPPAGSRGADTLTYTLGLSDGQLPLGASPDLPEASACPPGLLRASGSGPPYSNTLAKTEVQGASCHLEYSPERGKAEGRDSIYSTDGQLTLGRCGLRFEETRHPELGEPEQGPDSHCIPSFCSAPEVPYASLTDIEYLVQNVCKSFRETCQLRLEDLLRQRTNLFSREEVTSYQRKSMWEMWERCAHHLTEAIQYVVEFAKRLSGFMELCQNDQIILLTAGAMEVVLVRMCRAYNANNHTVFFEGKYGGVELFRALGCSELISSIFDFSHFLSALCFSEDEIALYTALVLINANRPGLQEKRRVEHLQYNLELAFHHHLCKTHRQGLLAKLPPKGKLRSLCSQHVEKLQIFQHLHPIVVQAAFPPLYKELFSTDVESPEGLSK
#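 In this cell-based reporter format, copper sulfate (700 uM final) drives Gal4–ROR gamma fusion expression from a metallothionein promoter in Drosophila Schneider cells; compounds preincubated 1 hr, reporter read after 20 hr at ambient temperature.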
# * hit, by the source's call; ? = inconclusive; . = no result shown; [ ] = dose if it differs, or a comment. Compounds with a hit are over-represented: about 11% of the library has one in this group of screens. Unless noted, calls come from the whole dose curve; as a rule, active = well fitted curve in the direction sought with a large enough effect; inconclusive = small, poorly fitted or top-dose-only effect, or another doubt; inactive = no such curve, though single readings can be large; an effect the other way counts as inactive or inconclusive.
SMILES,IL-1B inflam inh,MCF10A rereplic,Gal4-VP16 FLuc,SW480 rerep,RORgamma inh
N#C/C(=C\c1ccc([N+](=O)[O-])cc1)C(=O)NCCCn1ccnc1,-12,?,?,0%,0%
O=S(=O)(c1ccc2c(c1)OCCO2)N1CCCN(S(=O)(=O)c2c(F)cccc2F)CC1,.,?,.,27%,.
Cc1ccccc1OCC(=O)N/N=C/c1cccn1C,-18,?,0%,-3%[9.22 µM],8.9µM*
CCN1CCCC1CNC(=O)Cn1cc(C)c(=O)[nH]c1=O (centres undefined),0,?,.,0%,.
O=Cc1cccnc1SCc1ccccc1,54,20%,.,2.6µM*,.
O=C(COc1cccc2cccnc12)N/N=C/c1ccc(O)cc1,-20,2%,-3%,-4%,16%
COc1ccc(-c2cc(C(=O)Nc3cc(S(N)(=O)=O)ccc3C)c3ccccc3n2)cc1OC,-6,7%,.,-19%,.
Cc1cc(C(=O)Nc2cnc3ccccc3c2)ccc1[N+](=O)[O-],24,-5%,6%,-4%,20%
COc1cccc(Cn2c(=O)c(-c3cn(C)c4ccccc34)nc3cnc(OC)nc32)c1,.,.,5%,.,-18%
CN(C)c1ccc(-c2nc(NCc3cccnc3)c3ccccc3n2)cc1,.,.,14µM*,.,?
CCn1c(CSc2nc3ccccc3s2)nnc1SCC(=O)c1ccc(O)c(O)c1,98,2%,-9%,0%,14µM*
O=C(COC(=O)c1ccc(Cl)cc1)NCC1CCCCC1,4,1%,.,-5%,.
O=C(c1cc2c(c(-c3cccc(-c4ccncc4)c3)n1)[C@@H](CCO)N(C(=O)c1ccc3c(c1)OCO3)C2)N1CCOCC1,-5,.,.,.,.
O=C(c1ccccc1)N(c1ccccc1)c1ccccc1O,20,22%,.,?,.
Oc1ccc(N2CCN(c3ncnc4sc(-c5ccccc5)cc34)CC2)cc1,-70*,?,-21%,14%,7%
COc1ccc(-n2c(=S)[nH]c3cc(C(=O)Nc4ccccc4OC)ccc3c2=O)c(OC)c1,-9,-2%,4.5µM*,-23%,1.6µM*
Cc1cccc(CNc2nc(-c3cccnc3)nc3ccccc23)c1,.,.,-22%,.,-4%
CCOC(=O)C(CCCOc1ccc(C)cc1)C(=O)OCC,8,-5%,-20%,0%,33%
COCCNC(=O)C1CCCN(C(=O)Cc2ccc(F)cc2)CC1 (centres undefined),10,.,.,.,.
COc1cccc(CN(C)C[C@@H]2OCc3cnnn3CCCC(=O)N([C@@H](C)CO)C[C@H]2C)c1,-14,.,.,.,.
Cc1cccn2c(=O)c3cc(C(=O)NC4CCCCC4)c(=N)n(CCN4CCOCC4)c3nc12,12,?,-6%,?,16%
COCCCNC(=S)NCCNc1nc2c(C)c(C)ccc2cc1C#N,-16,23µM*,?,?,18µM*
CC(C)CCCC(C)C1CCC2C3CC=C4CC(O)CC[C@@]4(C)C3CC[C@@]12C (some centres undefined),.,.,3%,.,3%
COc1ccc(-c2csc(NC(=O)CN3C(=O)NC4(CCCC4)C3=O)n2)c(OC)c1,?,0%,.,-4%,.
Cc1cccc(NC(=S)N2CCN(S(=O)(=O)c3ccccc3)CC2)c1,8,-1%,5%,-1%,?
SMILES,IL-1B inflam inh,MCF10A rereplic,Gal4-VP16 FLuc,SW480 rerep,RORgamma inh
Cc1ccc(/C=C/c2nc3ccccc3s2)s1,-1,?,10µM*,11%,?
CCOC(=O)c1ccc(NC(=O)CSc2nnc(CCc3ccc(C)o3)n2-c2ccccc2)cc1,?,14%,14µM*,4%,?
O=C(N/N=C/c1c(F)c(F)c(F)c(F)c1F)c1cccc(S(=O)(=O)N2CCOCC2)c1,3,1%[9.22 µM],-4%,-49%,-26%
Cc1ccc(-n2c(=S)[nH]c3c(oc4ccccc43)c2=O)cc1,7,-4%,-5%,23%,90%
Cc1cc(Cl)ccc1OC(C)C(=O)N1CCCN(C(=O)C(C)Oc2ccc(Cl)cc2C)CC1 (centres undefined),-65*,?,-13%,?,38%
N#C/C(=C/c1cccs1)c1nc2ccccc2[nH]1,9,?,-21%,20%,?
C=C(NCc1ccccc1)c1ccccc1O,.,-6%,6%,-3%,2%
CC(=O)Nc1cc(-c2ccc(N(C)C)cc2)cn2c(-c3ccc(F)cc3)cnc12,-6,.,.,.,.
CSc1ccc(/C=C/c2cc(=O)c3ccccc3[nH]2)cc1,0,?,-4%,13%,?
CC1CCN(S(=O)(=O)c2ccc(NC(=O)C3CSC4(C)CCC(=O)N34)cc2)CC1 (centres undefined),-6,9%,.,?,.
COc1ccc(OC)c(C(c2nnnn2CCc2ccccc2)N2CCN(c3ccccc3)CC2)c1 (centres undefined),-85*,3%,4%,-2%[9.22 µM],0%[10 µM]
CCCCN(CCCC)Cc1cc(=O)oc2cc(OC)c(Cl)cc12,-4,.,.,.,.
O=C(NC12CC3CC(CC(C3)C1)C2)c1ccc(-c2ccccc2Cl)o1,-2,16µM*,-25%,9%,42%
Cc1ccc(C(=O)N2CCN(c3ccc(NC(=O)Cc4ccccc4)cc3)CC2)cc1,?,3%,-8%,-6%,23%
CN(C)S(=O)(=O)c1ccc2c(c1)/C(=C/c1cc3c([nH]1)CCCC3)C(=O)N2,-11,?,.,10µM*,.
CCCn1c(C)nc2c(NCCN(C(C)C)C(C)C)nc(C)nc21,.,.,-9%,.,-10%
COC(=O)/C(=C\c1ccc(O)cc1)c1nc2ccccc2[nH]1,-6,16µM*,24%,2.6µM*,8%
Oc1cccc(/C=N/Nc2cc(N3CCCC3)nc(N3CCCC3)n2)c1,-102*,?,-15%,?,21%
Cc1cc(Br)c2c(c1)/C(=C/C(=O)c1cccs1)C(=O)N2,-109*,?,18µM*,?,11µM*
Cc1nc2ccccn2c1-c1csc(Nc2cccc(O)c2)n1,-104*,?,8%,?,4%
COc1cc(N=Nc2ccc(C(=O)N(C)C)cc2)c(C)cc1N,2,-33%,.,-6%,.
CCn1c(CSc2nc(C)cc(C)n2)nnc1SCC(=O)Nc1nc(-c2ccccc2)cs1,32,12%,-10%,-6%,6%
Cc1c(Cl)ccc2sc(N3CCN(C(=O)C4=COCCO4)CC3)nc12,-61*,19%,.,-43%,.
O=C(/C=C/c1cccc(Cl)c1)c1ccc([N+](=O)[O-])o1,-102*,2.3µM*,.,1.5µM*,.
COCCNc1oc(/C=C/c2ccccc2OC)nc1S(=O)(=O)c1ccccc1,0,21µM*,-13%,?,?
CCCCCCCN1CCN=C1N(C)C,-3,16%,.,-21%,.
